High-throughput results deposited in PubChem by National Center for Advancing Translational Sciences (NCATS).
KB-3-1 cytotox – KB-3-1 parental cell cytotoxicity; Potency, µM (doses to about 46.1 µM), usual class: cytotoxic; KB-3-1 viability, CellTiter-Glo ATP luminescence, 72 h; 400,000 tested, 1.4% active; note: potency is the fitted concentration of half-maximal effect; % is set by controls: 0 for no effect and ±100 for the full control effect; nearly all actives have a fitted effect of over 60% in size
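KB-3-1 parental drug-naive adenocarcinoma cells in DMEM/10% FBS, incubated 72 h at 37 C with pin-transferred compounds across a concentration series. Viability by CellTiter-Glo luminescence; concentration-response curves fitted after normalization.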
Giardia kill – kills Giardia lamblia; Giardia lamblia trophozoite viability; 340,000 tested, 0.15% active; AID 540267; activity change, % at 7.66 µM, hits read low; in the data active = activity change below about -80%; inconclusive = between about -30% and that limit;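 note: parasites exposed to compound for two days anaerobically before the ATP read; % is set by controls: 0 for no effect and ±100 for the full control effect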
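Viability, read as ATP luminescence: trophozoites at 100 cells/well, compound added, 48 hrs anaerobic at 37 deg C, then 15-30 min room-temperature development before reading.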
SW480 rereplic – inducers of DNA re-replication in SW480 colon cancer cells | SW480 DNA re-replication, Hoechst DNA content imaging, 48 h | 340,000 tested, 1.8% active | Potency, µM (titrated, usually from 46.1 µM), inactives show at the highest dose re-replication activation, actives largely listed as activators; note: potency is the fitted concentration of half-maximal effect; % of control where 0% means no effect; nearly all actives have a fitted effect of over 55% in size
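Hoechst fluorescence of nuclei (405 nm excitation, 500-530 nm emission) measured by plate-scanning imager after 48 hr compound exposure at 37 C; re-replication scored as increased number of nuclei with elevated intensity.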
S-ASM inh – blocks human secretory acid sphingomyelinase. P17405. placental ASM, HMU-PC fluorogenic substrate, 60 min. Potency, µM (top dose mostly 57.5 µM), for inactives: at the top dose activity change, negative = inhibition, actives largely listed as inhibitors. 340,000 tested, 0.006% active. AID 504937; note: potency is the fitted concentration of half-maximal effect
Target sequence (P17405 47-631 limits assumed): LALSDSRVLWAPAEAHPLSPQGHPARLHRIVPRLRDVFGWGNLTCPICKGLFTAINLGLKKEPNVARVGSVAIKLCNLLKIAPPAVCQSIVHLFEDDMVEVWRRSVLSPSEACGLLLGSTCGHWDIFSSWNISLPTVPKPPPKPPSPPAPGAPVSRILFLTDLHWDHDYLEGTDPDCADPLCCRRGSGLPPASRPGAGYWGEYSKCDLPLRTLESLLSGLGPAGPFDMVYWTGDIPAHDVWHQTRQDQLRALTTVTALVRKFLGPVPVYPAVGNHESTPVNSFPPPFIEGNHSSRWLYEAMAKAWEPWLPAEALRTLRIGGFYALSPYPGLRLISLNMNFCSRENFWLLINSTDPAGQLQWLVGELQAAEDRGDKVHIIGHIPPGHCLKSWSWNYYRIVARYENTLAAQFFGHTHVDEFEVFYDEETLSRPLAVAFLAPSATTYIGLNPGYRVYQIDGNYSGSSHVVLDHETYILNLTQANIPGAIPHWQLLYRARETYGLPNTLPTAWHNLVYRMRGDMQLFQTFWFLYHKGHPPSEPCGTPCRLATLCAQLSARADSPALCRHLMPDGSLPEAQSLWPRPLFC
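HMU-PC0 cleavage (9 uM final) by human placental ASM, 60 min at 37 °C following 10 min compound exposure at RT; stopped at pH 10, fluorescence Ex 386/Em 447 nm.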
MCF10A rerep – induces DNA re-replication in MCF 10a normal breast cells; MCF 10A DNA re-replication, Hoechst nuclear intensity, 48 h; Potency, µM (doses to about 46.1 µM), inactives show at the top dose activity, positive = re-replication, actives largely listed as activators; 350,000 tested, 2.9% active; note: potency is the fitted concentration of half-maximal effect; % of control where 0% means no effect; nearly all actives have a fitted effect of over 50% in size
KB-V1 MDR tox – kills drug-selected multidrug resistant KB-V1 cells; AID 1347076; 400,000 tested, 3.4% active; Potency, µM (titrated, usually from 46.1 µM), most hits filed as cytotoxic; KB-V1 MDR cells viability, CellTiter-Glo, 72 h; note: potency is the fitted concentration of half-maximal effect; % is set by controls: 0 for no effect and ±100 for the full control effect; nearly all actives have a fitted effect of over 60% in size
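KB-V1, DMEM (no phenol red) + 10% FBS; cpd pin-transferred, titration series; 72 h, 37 degrees C; CellTiter-Glo, luminescence. Data normalized, curve-fit.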
The depositor's hits bear a star; i = inactive; u = inconclusive; x = no result given; [ ] = another dose, or the depositor's remark. Sampled rows, rich in hits. Any-hit rate of the full collection: about 6.9%. Unless noted, calls come from the whole dose curve; as a rule, active = well fitted curve in the direction sought with a large enough effect; inconclusive = small, poorly fitted or top-dose-only effect, or another doubt; inactive = no such curve, though single readings can be large; an effect the other way counts as inactive or inconclusive.

SMILES	KB-3-1 cytotox	Giardia kill	SW480 rereplic	S-ASM inh	MCF10A rerep	KB-V1 MDR tox
CC1(C)CCN2CCC(C)(C)c3c(O)ccc1c32	u	-10	u	6%	13µM*	i
CC(C)(C)c1cc(C(=O)Nc2ccc(F)cc2)n(Cc2ccc(F)cc2)n1	u	-11	1%	-10%	21µM*	u
COCCn1c(CN(C)Cc2ccccc2)nc2c1c(=O)n(C)c(=O)n2C	i	7	1%	2%	-3%	u
COc1ccc(NC(=O)C2(C)Cc3c(-c4ccc5c(c4)OCO5)ccnc3O2)cn1 (configuration not stated)	5.8µM*	x	x	x	x	12µM*
CCN(c1ccccc1)S(=O)(=O)c1ccc(-c2cc(C)no2)s1	u	x	x	x	x	i
CCN1CCN(CCCNC(=O)CCc2nc(-c3ccc(OC)cc3)no2)CC1	i	9	7%	1%	-12%	i
Cc1occc1-c1nnc(SC(C)C(=O)Nc2ccccc2F)o1 (configuration not stated)	u	-17	-9%	4%	-1%	10µM*
Cc1c(C(=O)N2CCOCC2)sc2nc(-c3ccccc3)cn12	i	-25	-9%	-1%	-12%	23µM*
Cc1cccc(C(=O)NCc2ccc(S(N)(=O)=O)cc2)c1[N+](=O)[O-]	i	13	-7%	2%	-4%	i
Nc1cccnc1S(=O)(=O)c1cccc(C(F)(F)F)c1	i	36	2.9µM*	5%	-2%	i
CN(C)c1nc2ccccc2c(N)c1-c1ccccc1	i	4	3%	1%	u	u
CCOc1ccccc1-n1c(N)c(C(=O)OC)c2nc3ccccc3nc21	i	x	x	x	x	i
Cc1nc2ncnn2c(C)c1CCC(=O)NCc1ccccc1Cl	i	x	x	x	x	u
Cc1ccc(C(=O)Nc2ccc(C(=O)N/N=C/c3c[nH]c4ccccc34)cc2)cc1	i	0	17%	-17%	u	i
N#C/C(=C\c1cn(Cc2cccc(F)c2)c2ccccc12)C(=O)NCc1ccco1	i	-6	x	18%	13µM*	i
COc1ccc(Nc2nc(N)c(C(=O)c3ccc(OC)cc3)s2)cc1	1.3µM*	18	4.1µM*	-14%	u	u
COc1ccc(NC(=S)NC23CN4CN(CN(C4)C2)C3)cc1	i	-2	0.52µM*	3%	-4%	i
Cc1ccc(-c2c(C#N)c(N)nc3c2CCCCC3)o1	u	-14	-8%	24%	u	i
O=C(c1ccc2c(c1)OCCO2)C1CCN(C(=O)Nc2ccc(F)cc2)CC1	i	-10	13%	-5%	4%	23µM*
COc1ccc(CCNC(=O)c2ccc(CN3CCC(Cc4ccccc4)CC3)cc2)cc1	i	18	-11%	3%	10%	9.2µM*
COc1ccc(CNc2nc(SCC(=O)NCc3ccco3)nc3ccccc23)cc1	i	2	-1%	1%	20%	6.5µM*
CCc1cc[n+](-c2nc3ccccc3nc2[N-]S(=O)(=O)c2ccc(Br)s2)cc1	i	14	11%	-3%	4%	i
COc1ccc(S(=O)(=O)N2CCN(CC(=O)Nc3ccc(C)c(F)c3)CC2)cc1	i	12	-4%	0%	-2%	6.5µM*
COCCn1c(SCC(=O)N2CCC(C)CC2)nc2ccccc2c1=O	i	-6	-8%	3%	-5%	i
O=C(OCC1CCCO1)c1ccc2c(c1)N(Cc1c(F)cccc1Cl)C(=O)c1ccccc1S2(=O)=O (configuration not stated)	i	x	x	x	x	i
CNCC(=O)c1c[nH]c2ccccc12	i	x	x	x	x	i
